# Records with an inconclusive call do not appear. A structure can be active in one record and inactive in another. Activity calls are given as the source filed them. Rule for the calls, unless noted: active = hit-call score of the fitted dose curve at least 0.9, where 1 is the maximum; inconclusive = response in the unintended direction; inactive = score below 0.9.
# How the values were obtained:
# [1] = Tanguay_ZF_120hpf_SWIM_legacy: (Legacy) Oregon State University Tanguay Lab 120 Hour Post-fertilization zebrafish Assay for Swim Bladder Malformation (AID 2283654);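 note: swim bladder malformation in each larva scored yes or no under brightfield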
# How it was run: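 Dechorionated wild-type Tropical 5D zebrafish embryos, one per well from 6 hpf, were statically exposed at 28C until 120 hpf in 0.64% DMSO. Swim bladder malformation scored as present/absent by brightfield microscopy; not scored in dead larvae.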
# [2] = Tanguay_ZF_120hpf_TRUN_legacy: (Legacy) Oregon State University Tanguay Lab 120 Hour Post-fertilization zebrafish Assay for Truncated Body (AID 2283655)
# How it was run: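 Tropical 5D wild-type embryos, dechorionated with pronase at 4 hpf, were placed singly in wells at 6 hpf and statically exposed at 28C until 120 hpf, final DMSO 0.64%. Truncated body was scored present/absent by brightfield microscopy.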
# [3] = system: Thyroperoxidase (TPO), gene 54314; test: CCTE_Simmons_AUR_rTPO: CCTE's Amplex UltraRed Assay for Thyroperoxidase (TPO) Inhibition, Simmons Lab (AID 2283662);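 for AC50: potency for loss of signal meaning inhibition of peroxidase activity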
# How it was run: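 Endpoint is decreased Amplex UltraRed fluorescence after a 30-min, 37C reaction of rat thyroid microsomes with 300 uM H2O2. Eight test concentrations (5 nM–87.5 uM final) in 0.5% DMSO, three biological replicates each.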
# [4] = CCTE_Simmons_CellTiterGLO_HEK293T: Viability Assessment in CCTE's Assays for Thyroperoxidase (TPO) Inhibition, Simmons Lab (AID 2283665);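 for AC50: cells exposed to compound for 24 h before readout; actives reduce ATP signal below DMSO vehicle meaning cytotoxicity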
# How it was run: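 HEK293T cells in DMEM with 1% FBS, dosed 24 h at 37C with 8 concentrations, 5 nM–87.5 uM final, 0.5% DMSO. ATP measured by CellTiter Glo luminescence; loss of signal vs DMSO, three biological replicates.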
# [5] = Tanguay_ZF_120hpf_TR_legacy: (Legacy) Oregon State University Tanguay Lab 120 Hour Post-fertilization zebrafish Assay for Touch Response (AID 2283667)
# How it was run: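 Tropical 5D wild-type zebrafish embryos statically exposed to 120 hpf at 28°C, sealed and dark-covered, 0.64% DMSO final; touch response scored as present/absent by brightfield microscopy at 120 hpf. Trimethyltin chloride 5 uM positive control; dead embryos not scored.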
# [6] = read-out: solute carrier (SLC22A6), SLC22A6 (gene 9356); test: LTEA_HepaRG_SLC22A6: Life Technologies and Expression Analysis (LTEA) Assay for solute carrier (SLC22A6) using HepaRG (AID 2283653; active = hit-call score of the fitted dose curve at least 0.9, where 1 is the maximum; inactive = score below 0.9); conditions: mRNA level, 48 h; actives raise or lower the signal
# How it was run: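 Differentiated human HepaRG cells were exposed for 48 h in serum-free induction medium to eight concentrations (top 100 uM, half-log steps, 0.5% DMSO), in duplicate. SLC22A6 mRNA was quantified by qRT-PCR, normalised to ACTB, GAPDH and POLR2A, and fitted bidirectionally against DMSO.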
# [7] = Tanguay_ZF_120hpf_NC_legacy: (Legacy) Oregon State University Tanguay Lab 120 Hour Post-fertilization zebrafish Assay for Notochord and Tail Malformation (AID 2283656)
# How it was run: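 Dechorionated Tropical 5D wild-type zebrafish embryos, one per well from 6 hpf, statically exposed to 120 hpf at 28C in 0.64% DMSO final. Notochord distortion scored present/absent by brightfield; dead embryos excluded.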
# [8] = read-out: solute carrier (SLC10A1), SLC10A1 (gene 6554); test: LTEA_HepaRG_SLC10A1: Life Technologies and Expression Analysis (LTEA) Assay for solute carrier (SLC10A1) using HepaRG (AID 2283657; active = hit-call score of the fitted dose curve at least 0.9, where 1 is the maximum; inactive = score below 0.9); conditions: mRNA level, 48 h; actives raise or lower the signal
# Protocol: LTEA_HepaRG is a cell based, multiplexed-readout assay that uses HepaRG, a human liver cell line, with measurements taken at 48 hours after chemical dosing on a 96-well plate.LTEA_HepaRG_SLC10A1 is one of 102 assay component(s) measured in the LTEA HepaRG cell culture assay. It is a marker of NR mediated transport.Data from the assay component LTEA_HepaRG_SLC10A1 was analyzed into 1 endpoint. This assay endpoint, LTEA_HepaRG_SLC10A1, was analyzed with bidirectional fitting relative to DMSO as the negative control and baseline of activity. Using a type of inducible reporter, measures of mRNA induction for gain or loss-of-signal activity can be used to understand regulation of transcription factor activity. To generalize the intended target to other relatable targets, this assay endpoint is annotated to the transporter intended target family, where the subfamily is sodium/bile acid cotransporter.
# A total of 1060 chemcials from the ToxCast library were tested in eight-point concentration-response experiments. Cell culture and cytotoxicity assays were conducted at Thermo Fisher Scientific's Custom Services facility (Madison, WI). A single lot of human HepaRG cells (Thermo Fisher Scientific, Frederick, MD) was used for the cell culture experiments. 96-well format collagen type I coated plates of human HepaRG cells were prepared using established methods. Briefly, cryopreserved HepaRG cells were thawed, plated at a density of approximately 100,000 cells/well in HepaRG Thaw, Plate, and General Purpose media (HPRG770, Thermo Fisher Scientific), and incubated for 48 hours. 0.5% DMSO was selected as vehicle control to balance the requisite need of DMSO in HepaRG cultures to maintain differentiation (for example, baseline metabolism, proportions of hepatocytes vs. cholangiocytes), while enabling further hepatic receptor pathway activation (for example, PXR and CAR) in response to chemical exposure. 48 hours after plating, the culture medium was replaced with HepaRG Serum-Free Incudtion Media. Cells were exposed to each test chemical in duplicate and maintained in CO2 incubators for another 48 hours. Chemical plates were thawed to room temperature and 200x concentrations of treatment groups were prepared. 8-point conentration-reponse curves were made with the highest exposure at 100 uM, followed by half-log dilutions, all in 0.5% DMSO. […] Fluidigm's 96.96 Dynamic ArrayTM (Fluidigm, Amsterdam, the Netherlands) technology was used for gene expression analyses by quantitative reverse transcription polymerase chain reaction (qRT-PCR, performed by Quintiles/Expression Analysis, Durham, NC)89. […]
# [9] = read-out: matrix metalloproteinase-1 (MMP1), MMP1 (gene 4312); test: LTEA_HepaRG_MMP1: Life Technologies and Expression Analysis (LTEA) Assay for matrix metalloproteinase-1 (MMP1) using HepaRG (AID 2283658; active = hit-call score of the fitted dose curve at least 0.9, where 1 is the maximum; inactive = score below 0.9); conditions: mRNA level, 48 h; actives raise or lower the signal
# How it was run: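 Differentiated HepaRG cells, plated 48 h then switched to serum-free induction medium, were exposed in duplicate for 48 h to eight half-log concentrations up to 100 uM in 0.5% DMSO; MMP1 mRNA measured by qRT-PCR, normalized to ACTB, GAPDH, POLR2A.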
# [10] = read-out: Cytochrome P450 (CYP24A1_1), CYP24A1 (gene 1591); test: LTEA_HepaRG_CYP24A1_1: Life Technologies and Expression Analysis (LTEA) Assay for Cytochrome P450 (CYP24A1_1) using HepaRG (AID 2283671; active = hit-call score of the fitted dose curve at least 0.9, where 1 is the maximum; inactive = score below 0.9); conditions: mRNA level, 48 h; actives raise or lower the signal
# How it was run: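 Differentiated human HepaRG cells in serum-free induction medium, exposed 48 h in duplicate to eight half-log concentrations from 100 uM top, 0.5% DMSO. Transcript measured by TaqMan qRT-PCR, normalised to ACTB, GAPDH, POLR2A; bidirectional fitting versus DMSO.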
structure (smiles),measurement,setting,value
CCC(C)(C)c1ccc(O)c(C(C)(C)CC)c1,outcome,[1],inactive
same,outcome,[2],inactive
same,AC50,[3],4.15 µM (active)
same,AC50,[4],0.847 µM (active)
same,outcome,[5],inactive
O=C(O)C(F)(F)C(F)(F)C(F)(F)C(F)(F)C(F)(F)C(F)(F)C(F)(F)C(F)(F)C(F)(F)C(F)(F)F,outcome,[6],inactive
same,outcome,[2],inactive
same,outcome,[7],inactive
same,AC50,[8],47.8 µM (active)
same,outcome,[9],inactive
same,outcome,[5],inactive
same,outcome,[10],inactive
C=C(C)C(=O)[O][Sn]([CH2]CCC)([CH2]CCC)[CH2]CCC,outcome,[1],inactive
same,outcome,[2],inactive
same,outcome,[7],inactive
same,outcome,[5],inactive
ClCC(Cl)CCl,outcome,[1],inactive
same,outcome,[2],inactive
same,outcome,[7],inactive
NC(=O)O,outcome,[6],inactive
same,outcome,[1],inactive
same,outcome,[2],inactive
same,outcome,[7],inactive
same,outcome,[8],inactive
same,outcome,[9],inactive
same,outcome,[5],inactive
same,outcome,[10],inactive
Cn1sc(Cl)cc1=O,outcome,[1],inactive
OCc1ccco1,AC50,[3],28.5 µM (active)
same,outcome,[4],inactive
Clc1ccc(COC(Cn2ccnc2)c2ccc(Cl)cc2Cl)cc1 (centres undefined),AC50,[3],43.8 µM (active)
same,AC50,[4],22.4 µM (active)
C[C@]12CCC(=O)C[C@@H]1CC[C@@H]1[C@@H]2CC[C@]2(C)[C@@H](O)CC[C@@H]12,outcome,[2],inactive
same,outcome,[7],inactive
same,outcome,[5],inactive
CC1(C)CCC(Cc2ccc(Cl)cc2)C1(O)Cn1cncn1 (centres undefined),outcome,[3],inactive
same,AC50,[4],89 µM (active)
COP(=O)(OC)O/C(=C\Cl)c1cc(Cl)c(Cl)cc1Cl,AC50,[3],48.3 µM (active)
same,AC50,[4],25 µM (active)
O=C(O)C(F)(F)C(F)(F)C(F)(F)C(F)(F)C(F)(F)C(F)(F)F,outcome,[1],inactive
same,outcome,[7],inactive
same,AC50,[3],16.5 µM (active)
same,outcome,[3],inactive
same,outcome,[5],inactive
